According to the supplement of paper PMC8728848:
This excerpt belongs to a sample that is enriched for the strongest signals.

Tests used:
Test in all cases: glycan array binding signal (z-score within array); higher = stronger binding
Settings in all cases: glycan notation: IUPAC condensed, linker removed
[1] = target: Fuc(a1-2)Gal(b1-3)GalNAc(b1-3)Gal
Method in brief: (§1)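 Arrays were curated from the Consortium for Functional Glycomics database, 3228 in total, and kept only where the protein sequence was available. Binding is expressed as a within-array Z-score. This score was averaged across arrays of the same protein sequence at different concentrations or buffers and across linkers, and negative values can be read as non-binding.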

[2] = target: Fuc(a1-2)Gal(b1-3)GalNAc(b1-3)Gal(a1-4)Gal(b1-4)Glc
Method in brief: as §1

[3] = target: Fuc(a1-2)Gal(b1-3)GlcNAc6S
Method in brief: as §1

[4] = target: Fuc(a1-2)Gal(b1-4)GlcNAc(b1-3)Gal(b1-4)GlcNAc
Method in brief: as §1

[5] = target: Fuc(a1-2)Gal(b1-4)GlcNAc(b1-3)GalNAc
Method in brief: as §1

[6] = target: Fuc(a1-2)Gal(b1-4)[Fuc(a1-3)]GlcNAc(b1-3)Gal(b1-4)[Fuc(a1-3)]GlcNAc(b1-3)Gal(b1-4)[Fuc(a1-3)]GlcNAc
Method in brief: as §1

[7] = target: Fuc(a1-2)Gal6S(b1-4)Glc6S
Method in brief: as §1

[8] = target: Fuc(a1-2)[Gal(a1-3)]Gal(b1-3)GlcNAc
Method in brief: as §1

[9] = target: Fuc(a1-2)[Gal(a1-4)]Gal(b1-4)GlcNAc
Method in brief: as §1

[10] = target: Fuc(a1-2)[GalNAc(a1-3)]Gal(b1-4)GlcNAc(b1-3)Gal(b1-4)GlcNAc(b1-3)Gal(b1-4)GlcNAc
Method in brief: as §1

[11] = target: Fuc(a1-2)[GalNAc(a1-3)]Gal(b1-4)GlcNAc(b1-3)[Fuc(a1-2)[GalNAc(a1-3)]Gal(b1-4)GlcNAc(b1-6)]GalNAc
Method in brief: as §1

[12] = target: Fuc(a1-3)[Gal(b1-4)]Glc6S
Method in brief: as §1

[13] = target: Fuc(a1-3)[Gal(b1-4)]GlcNAc(b1-3)GalNAc
Method in brief: as §1

[14] = target: Fuc(a1-3)[Gal(b1-4)]GlcNAc(b1-6)GalNAc
Method in brief: as §1

[15] = target: Fuc(a1-3)[GalNAc(b1-4)]GlcNAc
Method in brief: as §1

[16] = target: Gal(a1-4)GlcNAc
Method in brief: as §1

[17] = target: Gal(b1-2)Gal
Method in brief: as §1

[18] = target: Gal(b1-3)Gal(b1-4)GlcNAc
Method in brief: as §1

[19] = target: Gal(b1-3)GalNAc(a1-3)[Fuc(a1-2)]Gal(b1-4)Glc
Method in brief: as §1

[20] = target: Gal(b1-3)GlcNAc(b1-3)GalNAc
Method in brief: as §1

[21] = target: Gal(b1-3)GlcNAc6S
Method in brief: as §1

[22] = target: Gal(b1-3)[GlcNAc(b1-6)]GalNAc
Method in brief: as §1

[23] = target: Gal(b1-4)Glc6S
Method in brief: as §1

[24] = target: Gal(b1-4)GlcNAc(b1-2)Man(a1-3)[GlcNAc(b1-4)][Gal(b1-4)GlcNAc(b1-2)Man(a1-6)]Man(b1-4)GlcNAc(b1-4)GlcNAc
Method in brief: as §1

[25] = target: Gal(b1-4)GlcNAc(b1-2)[Gal(b1-4)GlcNAc(b1-4)]Man(a1-3)[Gal(b1-4)GlcNAc(b1-2)Man(a1-6)]Man(b1-4)GlcNAc(b1-4)GlcNAc
Method in brief: as §1

[26] = target: Gal(b1-4)GlcNAc(b1-3)Gal(b1-3)GlcNAc
Method in brief: as §1

[27] = target: Gal(b1-4)GlcNAc(b1-3)Gal(b1-4)GlcNAc(b1-2)Man(a1-3)[Gal(b1-4)GlcNAc(b1-3)Gal(b1-4)GlcNAc(b1-2)Man(a1-6)]Man(b1-4)GlcNAc(b1-4)[Fuc(a1-6)]GlcNAc
Method in brief: as §1

[28] = target: Gal(b1-4)GlcNAc(b1-3)Gal(b1-4)GlcNAc(b1-3)Gal(b1-4)GlcNAc(b1-3)Gal(b1-4)GlcNAc(b1-3)Gal(b1-4)GlcNAc(b1-2)Man(a1-3)[Gal(b1-4)GlcNAc(b1-3)Gal(b1-4)GlcNAc(b1-3)Gal(b1-4)GlcNAc(b1-3)Gal(b1-4)GlcNAc(b1-3)Gal(b1-4)GlcNAc(b1-2)Man(a1-6)]Man(b1-4)GlcNAc(b1-4)GlcNAc
Method in brief: as §1

[29] = target: Gal(b1-4)GlcNAc(b1-3)Gal(b1-4)GlcNAc(b1-6)[Gal(b1-3)]GalNAc
Method in brief: as §1

[30] = target: Gal(b1-4)GlcNAc(b1-3)[Gal(b1-4)GlcNAc(b1-6)]Gal(b1-4)GlcNAc
Method in brief: as §1

[31] = target: Gal6S(b1-3)GlcNAc6S
Method in brief: as §1

[32] = target: GalNAc4S6S(b1-4)GlcNAc
Method in brief: as §1

[33] = target: Glc(a1-4)Glc
Method in brief: as §1

[34] = target: GlcA3S(b1-3)Gal(b1-4)GlcNAc(b1-3)Gal(b1-4)Glc
Method in brief: as §1

[35] = target: GlcNAc(a1-4)Gal(b1-3)GlcNAc
Method in brief: as §1

[36] = target: GlcNAc(b1-2)Man(a1-3)[GlcNAc(b1-2)Man(a1-6)]Man(b1-4)GlcNAc(b1-4)GlcNAc
Method in brief: as §1

[37] = target: Man(a1-3)[Man(a1-6)]Man
Method in brief: as §1

[38] = target: Man(a1-6)Man
Method in brief: as §1

[39] = target: Neu5Ac(a2-3)Gal(b1-3)GalNAc6S
Method in brief: as §1

[40] = target: Neu5Ac(a2-3)Gal(b1-4)GlcNAc(b1-2)[Neu5Ac(a2-3)Gal(b1-4)GlcNAc(b1-4)]Man(a1-3)[GlcNAc(b1-4)][Neu5Ac(a2-3)Gal(b1-4)GlcNAc(b1-2)[Neu5Ac(a2-3)Gal(b1-4)GlcNAc(b1-6)]Man(a1-6)]Man(b1-4)GlcNAc(b1-4)GlcNAc
Method in brief: as §1

[41] = target: Neu5Ac(a2-3)Gal(b1-4)GlcNAc(b1-3)Gal(b1-4)GlcNAc(b1-2)Man(a1-3)[Neu5Ac(a2-3)Gal(b1-4)GlcNAc(b1-3)Gal(b1-4)GlcNAc(b1-2)Man(a1-6)]Man(b1-4)GlcNAc(b1-4)GlcNAc
Method in brief: as §1

[42] = target: Neu5Ac(a2-3)Gal(b1-4)GlcNAc(b1-3)Gal(b1-4)GlcNAc(b1-3)GalNAc
Method in brief: as §1

[43] = target: Neu5Ac(a2-3)Gal(b1-4)[Fuc(a1-3)]GlcNAc(b1-3)GalNAc
Method in brief: as §1

[44] = target: Neu5Ac(a2-3)Gal6S(b1-4)[Fuc(a1-3)]GlcNAc
Method in brief: as §1

[45] = target: Neu5Ac(a2-3)[GalNAc(b1-4)]Gal(b1-4)Glc
Method in brief: as §1

[46] = target: Neu5Ac(a2-6)Gal(b1-3)GlcNAc(b1-3)[Gal(b1-4)GlcNAc(b1-6)]Gal(b1-4)Glc
Method in brief: as §1

[47] = target: Neu5Ac(a2-6)Gal(b1-4)GlcNAc(b1-3)Gal(b1-4)GlcNAc(b1-3)GalNAc
Method in brief: as §1

[48] = target: Neu5Ac(a2-6)Gal(b1-4)GlcNAc6S
Method in brief: as §1

[49] = target: Neu5Ac(a2-8)Neu5Ac(a2-3)[Gal(b1-3)GalNAc(b1-4)]Gal(b1-4)Glc
Method in brief: as §1

[50] = target: Neu5Gc(b2-6)Gal(b1-4)GlcNAc
Method in brief: as §1

B1: TAL6-4LysM (Trichoderma atroviride) (protein)
chain: AADSIPSISPTGIITPTPTQSGMVSNCNKFYDVHSNDGCSAIASSQHVDLSSLYKWNPAIKTDCSGLQASVYVCIGILTTSMSTTSKLPTTTSKPSTTSKPPTGITTPTPTQSGMVKNCNKFYDVHSGDGCSAIASSQKVNLSSFYLWNPAVKTDCSGLQASVFVCIGTLTTSMSTTTSKLPTTTSKPSTTSKPPTGIITPTPTQNGMVKNCNKFYDVHSGDGCSAIASSQKVNLSSFYLWNPAVKTDCSGLQASVFVCVGTATTTTAAGITTPTPTQSGMVSGCNKFYDVHAGDGCSAIASSQKIALSSLYKWNPAVKTDCSGLQASVYICIGVGNAAAARVTGALEQKLISEEDLNSAVDHHHHHH
glycan array binding signal (z-score) [1]: -0.335 | glycan array binding signal (z-score) [2]: -1.13 | glycan array binding signal (z-score) [3]: 1.83 | glycan array binding signal (z-score) [4]: 0.858 | glycan array binding signal (z-score) [5]: -0.49 | glycan array binding signal (z-score) [6]: 0.899 | glycan array binding signal (z-score) [7]: -0.234 | glycan array binding signal (z-score) [8]: -0.6 | glycan array binding signal (z-score) [9]: 2.32 | glycan array binding signal (z-score) [10]: -0.51 | glycan array binding signal (z-score) [11]: -0.157 | glycan array binding signal (z-score) [12]: 0.195 | glycan array binding signal (z-score) [13]: -0.606 | glycan array binding signal (z-score) [14]: -0.062 | glycan array binding signal (z-score) [15]: 3.19 | glycan array binding signal (z-score) [16]: 2.59 | glycan array binding signal (z-score) [17]: 0.734 | glycan array binding signal (z-score) [18]: 2.92 | glycan array binding signal (z-score) [19]: -0.473 | glycan array binding signal (z-score) [20]: 0.663 | glycan array binding signal (z-score) [21]: 3.15 | glycan array binding signal (z-score) [22]: 2.39 | glycan array binding signal (z-score) [23]: -0.334 | glycan array binding signal (z-score) [24]: -0.532 | glycan array binding signal (z-score) [25]: 3.53 | glycan array binding signal (z-score) [26]: -0.823 | glycan array binding signal (z-score) [27]: -0.014 | glycan array binding signal (z-score) [28]: -0.74 | glycan array binding signal (z-score) [29]: 1.17 | glycan array binding signal (z-score) [30]: 0.074 | glycan array binding signal (z-score) [31]: 0.018 | glycan array binding signal (z-score) [32]: 1.16 | glycan array binding signal (z-score) [33]: -0.584 | glycan array binding signal (z-score) [34]: 1.02 | glycan array binding signal (z-score) [35]: -0.119 | glycan array binding signal (z-score) [36]: 2.79 | glycan array binding signal (z-score) [37]: 3.24 | glycan array binding signal (z-score) [38]: -1.37 | glycan array binding signal (z-score) [39]: 0.743 | glycan array binding signal (z-score) [40]: -1.17 | glycan array binding signal (z-score) [41]: 2.52 | glycan array binding signal (z-score) [42]: -0.304 | glycan array binding signal (z-score) [43]: -0.18 | glycan array binding signal (z-score) [44]: -1.06 | glycan array binding signal (z-score) [45]: -1.03 | glycan array binding signal (z-score) [46]: 0.176 | glycan array binding signal (z-score) [47]: 3.9 | glycan array binding signal (z-score) [48]: 1.36 | glycan array binding signal (z-score) [49]: -0.586 | glycan array binding signal (z-score) [50]: -0.286
